PubChem BioAssay (Tox21)
Records with an inconclusive call do not appear. Entries that show only a call come without a potency. Values without a mark were called inactive. Active and inactive are the calls of the source. Unless noted, the call rests on the fitted dose curve; in most records, active means well fitted curve in the direction sought with a large enough effect in the repeat runs; inconclusive means weak or mixed curves; inactive means no such curve, though single readings can be large; an effect the other way counts as inactive or inconclusive.

Key:
[1] = qHTS assay to identify aromatase inhibitors - cell viability counter screen (AID 743084);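 further: cells stimulated with testosterone during compound exposure; nearly all actives have a fitted effect of over 55% in size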
[2] = qHTS assay to identify small molecule that activate the aryl hydrocarbon receptor (AhR) signaling pathway - cell viability counter screen (AID 743086);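 further: HepG2 liver cells carrying the AhR DRE luciferase reporter; series mostly up to about 70 µM; nearly all actives have a fitted effect of over 45% in size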
Outline: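 HepG2-AhR-luc (HG2L7.5c1) cells, 4000/well, treated 24 h at 37 C with compound; viability measured as CellTiter-Fluor fluorescence after 30 min in the same wells as the luciferase read.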

[3] = molecular target: Peroxisome proliferator-activated receptor gamma (Homo sapiens) (UniProt P37231); assay: qHTS assay to identify small molecule agonists of the peroxisome proliferator-activated receptor gamma (PPARg) signaling pathway (AID 743094; active means well fitted activation curve with a large enough effect in the signal ratio in the repeat runs, not every such curve was filed as active; the % refers to the signal ratio)
Outline: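 Following 5 h plating at 37C, PPARg-bla HEK293H cells receive compound or DMSO for 17 h; fluorescence intensity is recorded after LiveBLAzer B/G loading for 1 h at room temperature.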

[4] = molecular target: Peroxisome proliferator-activated receptor gamma (Homo sapiens) (UniProt P37231); assay: qHTS assay to identify small molecule antagonists of the peroxisome proliferator-activated receptor gamma (PPARg) signaling pathway (AID 743191; calls by dose curve; further: series mostly up to about 63 µM; nearly all actives have a fitted effect of over 30% in size)
Outline: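 GeneBLAzer PPARg UAS-bla HEK293H cells, 5 h post-plating, exposed to compounds 17 h at 37C. LiveBLAzer B/G FRET substrate added for 1 h at room temperature; beta-lactamase reporter read by fluorescence intensity.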

[5] = qHTS assay for small molecule agonists of the antioxidant response element (ARE) signaling pathway (AID 743202; active means well fitted activation curve with a large enough effect in the signal ratio in the repeat runs, not every such curve was filed as active; the % refers to the signal ratio)
Outline: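 ARE-bla HepG2 cells (beta-lactamase reporter under the antioxidant response element), plated 5 hours, then exposed to compounds 16 hours at 37 C. LiveBLAzer B/G FRET substrate added for 2 hours at room temperature; fluorescence intensity read.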

[6] = qHTS assay for small molecule agonists of the antioxidant response element (ARE) signaling pathway - cell viability counter screen (AID 743203; calls by dose curve; further: nearly all actives have a fitted effect of over 55% in size)
Outline: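 Compounds in DMSO were pinned onto ARE-bla HepG2 cells plated 5 hrs earlier at 2,000 cells/well. Sixteen hours later at 37C/5% CO2, CellTiter-Glo was added and luminescence measured after 30 min at room temperature.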

[7] = qHTS assay for small molecule activators of the heat shock response signaling pathway - cell viability counter screen (AID 743209); further: nearly all actives have a fitted effect of over 50% in size
Outline: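 Counter screen for cytotoxicity in HeLa HSE-bla reporter cells. Treatment was 5 h at 37 C; viability was detected by luminescent ATP assay (CellTiter-Glo) in the same wells as the beta-lactamase read.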

[8] = qHTS assay for small molecule activators of the heat shock response signaling pathway (AID 743210; active means well fitted activation curve with a large enough effect in the signal ratio in the repeat runs, with a control signal flat, not every such curve was filed as active; the % refers to the signal ratio; further: series mostly up to about 63 µM)
Outline: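 HSE-bla HeLa cells (beta-lactamase reporter under heat shock response elements), plated overnight, then exposed to compounds 5 h at 37 C; LiveBLAzer B/G FRET substrate added, 2.5 h at room temperature, fluorescence intensity read.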

[9] = qHTS assay to identify small molecule agonists of the peroxisome proliferator-activated receptor delta (PPARd) signaling pathway - cell viability counter screen (AID 743211); further: nearly all actives have a fitted effect of over 55% in size
Outline: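 Viability of GeneBLAzer PPARd UAS-bla HEK293H cells was assessed after 17 h compound incubation at 37C, using CellTiter-Glo reagent added after the reporter read and luminescence recorded 30 min later.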

[10] = qHTS assay to identify small molecule antagonists of the peroxisome proliferator-activated receptor delta (PPARd) signaling pathway - cell viability counter screen (AID 743213); further: nearly all actives have a fitted effect of over 50% in size
Outline: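 Cytotoxicity counter screen: CellTiter-Glo luminescence read 30 min after addition, in the same wells as the reporter assay. There, PPARd UAS-bla HEK293H cells (3000/well) were treated 17 h at 37 C with compound and 300 nM L165041.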

[11] = qHTS assay to identify small molecule agonists of the farnesoid-X-receptor (FXR) signaling pathway - cell viability counter screen (AID 743218); further: nearly all actives have a fitted effect of over 45% in size; further: potency means the concentration at half of the fitted maximal effect
Outline: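 After 16 h at 37 C with test compounds, FXR-bla HEK 293T cells were given LiveBLAzer B/G substrate for 2 h at RT and then CellTiter-Glo; luminescence was taken after 30 min.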

[12] = qHTS assay to identify small molecule antagonists of the farnesoid-X-receptor (FXR) signaling pathway - cell viability counter screen (AID 743221; active means well fitted cell-killing curve with a large enough effect in the repeat runs, not every such curve was filed as active; further: nearly all actives have a fitted effect of over 50% in size)
Outline: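 Quantitative HTS of the Tox21 10K library run in parallel with the beta-lactamase reporter read. HEK 293T cells carrying a UAS-driven bla reporter got compound and 50 uM CDCA (final) for 16 h; ATP-based luminescence followed.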

[13] = molecular target: Peroxisome proliferator-activated receptor delta (Homo sapiens) (UniProt Q03181); assay: qHTS assay to identify small molecule agonists of the peroxisome proliferator-activated receptor delta (PPARd) signaling pathway (AID 743212; calls by dose curve)
Outline: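 GeneBLAzer UAS-bla HEK293H cells carrying a PPARδ construct were exposed to compounds at 37 °C. Beta-lactamase activity was read by FRET fluorescence after 2 h at room temperature with LiveBLAzer B/G substrate.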

[14] = molecular target: Peroxisome proliferator-activated receptor delta (Homo sapiens) (UniProt Q03181); assay: qHTS assay to identify small molecule antagonists of the peroxisome proliferator-activated receptor delta (PPARd) signaling pathway (AID 743215; active means well fitted inhibition curve with a large enough effect in the signal ratio in the repeat runs, not every such curve was filed as active; the % refers to the signal ratio;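 further: cells stimulated with agonist L165041 at 300 nM final during compound exposure; series mostly up to about 62 µM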)
Outline: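 With L165041 present at 300 nM final, compounds were incubated 17 h at 37 C on PPARd UAS-bla HEK293H cells. A FRET-based beta-lactamase substrate was then applied for 2 h at room temperature and fluorescence intensity recorded.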

[15] = molecular target: Bile acid receptor (Homo sapiens) (UniProt Q96RI1); assay: qHTS assay to identify small molecule agonists of the farnesoid-X-receptor (FXR) signaling pathway (AID 743220; active means well fitted activation curve with a large enough effect in the signal ratio in the repeat runs, not every such curve was filed as active; the % refers to the signal ratio)
Outline: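 Beta-lactamase reporter under UAS control in GeneBLAzer FXR HEK 293T cells (5000/well) measured with LiveBLAzer FRET substrate after 2 h at room temperature. Compound exposure lasted 16 h at 37C.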

[16] = molecular target: Vitamin D3 receptor (Homo sapiens) (UniProt P11473); assay: qHTS assay to identify small molecule agonists of the vitamin D receptor (VDR) signaling pathway (AID 743222; calls by dose curve)
Outline: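 VDR-bla cells were seeded, left 4 h, treated with compounds in DMSO for 16 h, incubated 2 h at RT with B/G FRET substrate, and read for fluorescence.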

[17] = molecular target: Vitamin D3 receptor (Homo sapiens) (UniProt P11473); assay: qHTS assay to identify small molecule antagonists of the vitamin D receptor (VDR) signaling pathway (AID 743223; active means well fitted inhibition curve with a large enough effect in the signal ratio in the repeat runs, not every such curve was filed as active; the % refers to the signal ratio)
Outline: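 Fluorescence from LiveBLAzer B/G FRET substrate, read after 2 h at room temperature, reflects beta-lactamase reporter activity in VDR-bla cells treated 16 h at 37C with compounds and agonist 1alpha,25-dihydroxyvitamin D3 (3 nM final).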

[18] = qHTS assay to identify small molecule antagonists of the peroxisome proliferator-activated receptor gamma (PPARg) signaling pathway - cell viability counter screen (AID 743194); further: nearly all actives have a fitted effect of over 55% in size
Outline: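 Cytotoxicity counter screen in PPARg-bla HEK293H cells, same wells as reporter assay. Compounds plus 50 nM rosiglitazone (final) for 17 h at 37 C, then viability read by CellTiter-Glo luminescence.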

[19] = molecular target: Bile acid receptor (Homo sapiens) (UniProt Q96RI1); assay: qHTS assay to identify small molecule antagonists of the farnesoid-X-receptor (FXR) signaling pathway (AID 743217; active means well fitted inhibition curve with a large enough effect in the signal ratio in the repeat runs, not every such curve was filed as active; the % refers to the signal ratio)
Outline: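 In this cell-based antagonist screen, inhibition of CDCA-driven (50 uM final) UAS-beta-lactamase expression in HEK 293T cells was measured by FRET fluorescence following 16 h compound exposure at 37 °C.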

Sequence of Bile acid receptor (Homo sapiens) (Q96RI1 whole entry, looked up): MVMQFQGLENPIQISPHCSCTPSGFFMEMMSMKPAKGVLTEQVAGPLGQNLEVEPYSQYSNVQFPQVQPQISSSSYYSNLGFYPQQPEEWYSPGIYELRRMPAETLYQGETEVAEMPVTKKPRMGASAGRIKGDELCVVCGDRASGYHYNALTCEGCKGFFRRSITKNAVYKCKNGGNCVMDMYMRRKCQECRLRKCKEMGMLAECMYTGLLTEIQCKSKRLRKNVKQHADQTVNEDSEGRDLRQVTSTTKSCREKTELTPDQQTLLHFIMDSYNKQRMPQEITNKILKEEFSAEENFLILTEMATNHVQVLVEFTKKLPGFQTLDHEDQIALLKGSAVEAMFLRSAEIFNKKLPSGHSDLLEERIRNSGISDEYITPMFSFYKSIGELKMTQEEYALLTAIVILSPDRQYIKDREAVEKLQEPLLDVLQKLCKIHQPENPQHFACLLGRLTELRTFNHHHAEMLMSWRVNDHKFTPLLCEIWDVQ
Sequence of Vitamin D3 receptor (Homo sapiens) (P11473 whole entry, looked up): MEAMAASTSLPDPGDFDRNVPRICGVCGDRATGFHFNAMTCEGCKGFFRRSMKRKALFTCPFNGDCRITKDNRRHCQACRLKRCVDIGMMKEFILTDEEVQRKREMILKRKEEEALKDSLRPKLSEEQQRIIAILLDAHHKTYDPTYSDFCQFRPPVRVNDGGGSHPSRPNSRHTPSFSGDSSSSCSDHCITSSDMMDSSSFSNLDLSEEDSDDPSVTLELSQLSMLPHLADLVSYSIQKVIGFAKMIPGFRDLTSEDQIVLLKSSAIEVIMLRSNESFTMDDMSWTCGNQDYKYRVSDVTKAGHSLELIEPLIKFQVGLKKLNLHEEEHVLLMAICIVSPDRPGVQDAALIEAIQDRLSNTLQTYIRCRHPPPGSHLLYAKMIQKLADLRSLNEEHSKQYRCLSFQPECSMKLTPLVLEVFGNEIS
Sequence of Peroxisome proliferator-activated receptor delta (Homo sapiens) (Q03181 whole entry, looked up): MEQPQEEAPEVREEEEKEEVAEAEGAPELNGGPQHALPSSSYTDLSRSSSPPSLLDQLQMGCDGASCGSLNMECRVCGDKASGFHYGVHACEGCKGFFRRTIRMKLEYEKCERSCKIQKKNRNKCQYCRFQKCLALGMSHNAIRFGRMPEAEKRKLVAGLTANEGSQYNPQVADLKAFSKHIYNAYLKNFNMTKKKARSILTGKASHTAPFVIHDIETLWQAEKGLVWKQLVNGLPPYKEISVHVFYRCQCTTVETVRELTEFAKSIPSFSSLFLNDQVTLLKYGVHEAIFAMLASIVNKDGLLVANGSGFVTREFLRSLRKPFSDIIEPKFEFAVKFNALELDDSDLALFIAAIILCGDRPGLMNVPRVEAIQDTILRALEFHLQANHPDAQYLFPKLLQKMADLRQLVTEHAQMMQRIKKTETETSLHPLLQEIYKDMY
Sequence of Peroxisome proliferator-activated receptor gamma (Homo sapiens) (P37231 whole entry, looked up): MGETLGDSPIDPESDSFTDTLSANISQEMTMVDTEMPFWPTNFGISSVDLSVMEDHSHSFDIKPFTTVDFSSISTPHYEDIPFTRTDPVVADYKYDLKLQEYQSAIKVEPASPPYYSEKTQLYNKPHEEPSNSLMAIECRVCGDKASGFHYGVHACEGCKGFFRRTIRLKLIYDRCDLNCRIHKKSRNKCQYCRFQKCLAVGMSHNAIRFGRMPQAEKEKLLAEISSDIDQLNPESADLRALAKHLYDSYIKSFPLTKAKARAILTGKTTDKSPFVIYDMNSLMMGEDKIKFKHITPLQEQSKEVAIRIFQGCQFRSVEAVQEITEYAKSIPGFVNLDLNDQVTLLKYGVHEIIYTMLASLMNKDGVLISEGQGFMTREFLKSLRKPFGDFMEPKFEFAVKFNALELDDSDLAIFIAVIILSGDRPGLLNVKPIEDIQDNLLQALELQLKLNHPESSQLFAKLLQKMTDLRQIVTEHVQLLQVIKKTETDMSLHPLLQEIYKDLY

Row | SMILES | Potency [1] | Potency [2] | outcome [3] | Potency [4] | Potency [5] | outcome [6] | outcome [7] | outcome [8] | outcome [9] | outcome [10] | Potency [11] | outcome [12] | outcome [13] | outcome [14] | Potency [15] | outcome [16] | outcome [17] | outcome [18] | Potency [19]
1 | Cc1cccc(C)c1OCC(C)N (configuration not stated) | inactive | inactive | inactive | inactive | inactive | inactive | inactive | inactive | inactive | inactive | inactive | inactive |  |  |  |  |  |  | 
2 | C#CC(C)N(C)C(=O)Nc1ccc(Cl)cc1 (configuration not stated) | inactive | inactive | inactive | inactive | inactive | inactive | inactive | inactive | inactive | inactive | 0.436 µM (active) | inactive | inactive | inactive | inactive | inactive |  |  | 
3 | CC(C)c1ccc2cc(C(C)C)ccc2c1 | inactive | inactive | inactive |  | inactive | inactive | inactive | inactive | inactive | inactive | inactive | inactive |  |  |  | inactive | inactive |  | 
4 | CCN(CC)CC(=O)Nc1c(C)cccc1C | inactive | inactive |  |  | inactive | inactive | inactive | inactive | inactive |  | inactive | inactive |  |  | inactive |  |  | inactive | inactive
5 | CCCCCCCCC(=O)Cl | inactive | inactive | inactive |  |  |  | inactive | inactive | inactive | inactive | inactive | inactive | inactive | inactive | inactive | inactive |  |  | 
6 | CCCCCCCCC1CCC(=O)O1 (configuration not stated) | inactive | inactive | inactive |  |  |  | inactive | inactive | inactive | inactive | inactive | inactive | inactive | inactive | inactive | inactive |  | inactive | inactive
7 | O=C(/N=N/C(=O)OCc1ccccc1)OCc1ccccc1 | inactive | inactive | inactive |  | inactive | inactive | inactive |  | inactive |  | inactive |  |  | inactive |  | inactive |  | inactive | 
8 | CCCCOCCOC(=O)COc1nc(Cl)c(Cl)cc1Cl | inactive | inactive | inactive |  |  |  | inactive | inactive | inactive |  | inactive | inactive | inactive | inactive | inactive | inactive |  | inactive | inactive
9 | C=C(C)C(=O)OCCN(CC)CC | inactive | inactive | inactive |  | inactive |  |  | inactive | inactive |  | inactive |  |  | inactive |  | inactive | inactive | inactive | 
10 | C[C@@H]1O[C@@H](O[C@@H]2[C@@H](O)[C@H](OCCc3ccc(O)c(O)c3)O[C@H](CO[C@@H]3O[C@H](CO)[C@@H](O)[C@H](O)[C@H]3O)[C@H]2OC(=O)/C=C/c2ccc(O)c(O)c2)[C@H](O)[C@H](O)[C@H]1O | inactive | inactive | inactive | inactive |  | inactive | inactive | inactive |  |  | inactive | inactive | inactive | inactive |  | inactive | inactive |  | 
11 | BrCCCCCBr | inactive | inactive | inactive |  | inactive |  | inactive | inactive | inactive | inactive | inactive |  | inactive | inactive | inactive | inactive | inactive | inactive | 
12 | Cc1ccsc1/C=C/C1=NCCCN1C | inactive | inactive | inactive |  | inactive | inactive | inactive | inactive |  | inactive |  | inactive | inactive | inactive | inactive | inactive | inactive | inactive | 
13 | CCCCCCCC/C=C\CCCCCCCC(=O)OCCCC | inactive | inactive | inactive |  | inactive | inactive | inactive | inactive | inactive |  | inactive | inactive | inactive | inactive | inactive | inactive |  | inactive | 
14 | O=C(CCNNC(=O)c1ccncc1)NCc1ccccc1 | inactive | inactive |  |  | inactive | inactive | inactive | inactive | inactive |  | inactive | inactive |  |  | inactive | inactive | inactive | inactive | inactive
15 | Nc1ccc(S(=O)(=O)Nc2ccc(Cl)nn2)cc1 | inactive | inactive | inactive | inactive |  |  | inactive | inactive |  | inactive | inactive |  | inactive | inactive | inactive | inactive | inactive | inactive | inactive
16 | CCOCCOCCOCC | inactive | inactive | inactive | inactive | inactive |  | inactive | inactive | inactive | inactive | inactive | inactive |  |  |  | inactive | inactive |  | 
17 | CCCCCCCCSCC | inactive | inactive | inactive |  |  | inactive | inactive | inactive | inactive | inactive | inactive | inactive | inactive | inactive |  | inactive |  | inactive | 
18 | Cc1ccc(S(=O)(=O)O)c(C)c1 | inactive | inactive | inactive | inactive | inactive | inactive | inactive | inactive | inactive | inactive | inactive | inactive | inactive | inactive |  | inactive | inactive |  | 
